HCMV antiviral: blocks human cytomegalovirus replication | HFF cells, HCMV-luciferase reporter, 72 h; stronger effect = lower value | 410,000 tested, 4.5% active | activity change, negative = inhibition, % at 57.5 µM | AID 1259415; in the data active = activity change below about -60%; inconclusive = no clear call, values can overlap the other calls; inactive = above about -39%
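After 16 h attachment at 37C, HFF cells received test compound and HCMV-luciferase (1 PFU/cell); reporter luminescence read 72 h later, data normalized against buffer-only and known inhibitor Salinomycin.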
Marburg entry inh: inhibitors of Marburg virus binding or cell entry. Marburg virus pseudotyped entry inhibition, cell reporter. Potency, µM (doses to about 37.8 µM), for the others: at the highest dose activity change, negative = inhibition, most hits filed as inhibitors. 300,000 tested, 1.8% active. AID 540276; calls by dose curve; tested in HEK293 cells; note: potency is the fitted concentration of half-maximal effect
FMDV inh: foot and mouth disease virus antiviral activity. FMDV antiviral cell-based qHTS. Potency, µM (titrated, usually from 57.9 µM), for the others: top-dose activity change, negative = inhibition, hits mostly inhibitors. 410,000 tested, 1.2% active; calls by dose curve; tested in HEK293T cells; note: read-out not given here; potency is the fitted concentration of half-maximal effect; nearly all actives have a fitted effect of over 45% in size
Lassa entry inh: inhibitors of Lassa virus binding or cell entry; Lassa virus pseudotype entry inhibition, cell reporter; Potency, µM (series often up to 37.9 µM), for inactives: at the highest dose activity change, negative = inhibition, usual class: inhibitors; 300,000 tested, 1.2% active; calls by dose curve; tested in HEK293 cells; note: potency is the fitted concentration of half-maximal effect; nearly all actives have a fitted effect of over 50% in size
VACV Venus inh: vaccinia inhibition (Venus reporter). Potency, µM (doses to about 36.5 µM), for inactives: at the top dose activity change, negative = inhibition, hits mostly inhibitors. AID 720580. 330,000 tested, 0.46% active. Vaccinia virus Venus reporter expression, fluorescence; calls by dose curve; tested in A549 cells; note: potency is the fitted concentration of half-maximal effect; nearly all actives have a fitted effect of over 30% in size
VACV mCherry inh: vaccinia inhibition (mCherry reporter); 310,000 tested, 0.63% active; Potency, µM (series often up to 36.5 µM), for the others: at the highest dose activity change, negative = inhibition, usual class: inhibitors; Vaccinia virus mCherry reporter infection, fluorescence; calls by dose curve; tested in A549 cells; note: potency is the fitted concentration of half-maximal effect; nearly all actives have a fitted effect of over 35% in size
Numbers without * were called inactive; i = inactive; ? = inconclusive; / = no result given; + = active, no number; [ ] = dose if it differs, or a comment. Sampled rows, rich in hits. Any-hit rate of the full collection: about 6.5%. % is set by controls: 0 for no effect and ±100 for the full control effect.

SMILES | HCMV antiviral | Marburg entry inh | FMDV inh | Lassa entry inh | VACV Venus inh | VACV mCherry inh
O=C(CCC(=O)N1CCN(c2ccccc2F)CC1)N1CCN(c2ccc(F)cc2)CC1 | -62* | -2% | 22µM* | ? | -18% | -13%
Cc1ccc(C(=O)N/C(=C\c2ccc(Cl)cc2)C(=O)NC2CCCCC2)cc1 | -98* | / | 3% | -9%[46.1 µM] | ? | ?
Cc1cc2ccc(Cl)nc2nc1C | / | / | / | / | -6% | -14%
O=C(Nc1cccc(S(=O)(=O)N2CCCCCC2)c1)c1cc(=O)c2ccccc2o1 | -5 | ? | 20µM* | -7% | -24% | -29%
O=C(c1ccc(Cl)cc1)N1CCN(CCOc2ccccc2)CC1 | -10 | -3%[46.1 µM] | -21% | -13%[46.1 µM] | -12% | -7%
CCC(C)C(=O)OC1CCC=C2C=CC(C)C(CCC3CC(O)CC(=O)O3)C21 (stereo not given) | -97* | 23% | -19% | 21% | -16% | -21%
Cc1ccc(C(=O)/C=C/c2cn(CC(O)CN3CCOCC3)c3ccccc23)cc1 (stereo not given) | -19 | ? | ? | -1% | -28% | -15%
O=C(c1ccc(Cl)cc1)c1c[nH]c(C(=O)NNc2ccccc2)c1 | -19 | ? | -13% | 14µM* | -27% | ?
CC(C)(O)C1C2OC(=O)C1C1(O)CC3OC34C(=O)OC2C14C (stereo not given) | -76* | / | -21% | / | -6% | -13%
CC(C)N1CCN(c2ccc(C(=O)c3c(-c4ccc(O)cc4)sc4cc(O)ccc34)cc2)CC1 | / | / | 23% | / | / | /
CC(C)(O)C#Cc1ccc(N2C(c3ccsc3)=Cc3ccc(F)cc3C2c2c[nH]c3ccccc23)cc1 (stereo not given) | -63* | / | -13% | / | -1% | 23%
O=C(Nc1cccnc1Cl)c1ccc(S(=O)(=O)N2CCCCCC2)cc1 | -82* | -2% | -28% | -4% | / | /
O=C(NCC1Cc2cccc(-c3cnccn3)c2O1)c1ccc2c(c1)OCCO2 (stereo not given) | / | / | 47% | / | -8% | -14%
COC(=O)C1=CN(Cc2ccc(OC)cc2)C=C(C(=O)OC)C1c1ccsc1 | -7 | ? | -8% | 10µM* | -3% | -8%
FC(F)(F)c1cc(C(F)(F)F)c2ccc(N3CCN(c4ccc(Cl)cc4)CC3)nc2n1 | -31 | 4% | 5% | 6% | / | /
Nc1c(C(=O)NCCN2CCOCC2)c2nc3ccccc3nc2n1-c1ccccc1 | -69* | -30% | -24% | ? | 0% | -13%
CC(=O)NC(c1ccc(C)cc1)c1cc(Cl)c2cccnc2c1O (stereo not given) | -102* | 2.8µM* | -19% | ? | ? | ?
Clc1cccc(N2Cc3cc(N4CCOCC4)ccc3-n3nncc3C2)c1 | -19 | / | -1% | / | 2% | i
COc1ccc(NC(=S)Nc2ncccc2C)c(OC)c1 | -63* | -29% | / | -39% | ? | ?
COc1cccc(CN(C)C(=O)c2cccc(NC(=O)CC3SC(N4CCCCC4)=NC3=O)c2)c1OC (stereo not given) | -24 | / | ? | / | / | /
COc1ccc(C2=CC(c3ccc(OC)c(OC)c3)c3c(c4ccccc4oc3=O)O2)cc1OC (stereo not given) | -64* | / | -28% | / | -30% | -15%
COc1cccc2cc(C(=O)N3CCc4ccccc43)c(=O)oc12 | -71* | 3%[46.1 µM] | 8% | -3% | -7% | -15%
ON=C(c1ccccc1)c1ccc2c3c(cccc13)CC2 | -62* | / | ? | / | ? | -20%
COc1ccc(N(Cc2ccccc2)S(=O)(=O)c2cccc(C(=O)Nc3ccccn3)c2)cc1 | ? | ? | 4% | 13µM* | -25% | 13%
COc1ccc(-n2c(N)c(C(=O)NCc3ccco3)c3nc4ccccc4nc32)cc1OC | -81* | -17%[46.1 µM] | -10% | -4% | -9% | ?
SMILES | HCMV antiviral | Marburg entry inh | FMDV inh | Lassa entry inh | VACV Venus inh | VACV mCherry inh
Cc1ccc(C(=O)Nc2cccc(C(F)(F)F)c2)cc1NC(=O)c1c[nH]c2cc(C(F)(F)F)ccc2c1=O | 2 | / | 39% | / | -8% | -11%
COc1ccc(-c2nc3cnc(N4CCN(C)CC4)nc3n(CCC#N)c2=O)cc1 | / | / | -13% | / | / | /
COc1ccc(/C=C/C(=O)NC(=S)Nc2cc3oc4ccccc4c3cc2OC)cc1 | -32 | -15% | -3% | -12% | -7% | -4%
Cc1no[n+]([O-])c1COc1cccc(/C=N/Nc2nncn2N)c1 | -82* | / | 0% | / | / | /
Nc1ccc(Nc2nc3ccccc3[nH]2)cc1 | 12 | ? | -14% | ? | -6% | -8%
OC(CBr)C[n+]1cc(Br)cc2ccccc21 (stereo not given) | / | / | / | / | -15% | -25%
CCOc1ccccc1OCC(=O)OCC(=O)Nc1ncc(Cl)cc1Cl | -72* | 11% | -20% | 8% | -10% | i[1.46 µM]
Cc1ccc(Cl)cc1NC(=O)C1CCN(c2nc3ccccc3n3cccc23)CC1 | 31 | / | 0% | -3%[46.1 µM] | -16% | -9%
CC(=O)O[C@@H]1C[C@H]2C(C)(C)C(=O)C=C[C@]2(C)[C@H]2CC[C@@]3(C)[C@H](c4ccoc4)OC(=O)[C@H]4O[C@]43[C@@]21C | -79* | ? | 16µM* | 18µM* | ? | 7.9µM*
Cc1cc(N/N=C/c2ccc(N(C)C)cc2)nc(NCc2ccccc2)n1 | -18 | / | ? | / | / | /
Cc1nn(C)c(Oc2ccccc2)c1CCNS(=O)(=O)c1ccc(Cl)cc1 | -75* | -19%[46.1 µM] | -13% | -23% | ? | ?
CC1CCN(CCCCOc2ccc(Cl)cc2)CC1 | / | 7.9µM* | -9% | 6%[46.1 µM] | -22% | 0%
COc1cc(NC(=O)Cn2cc(S(=O)(=O)N3CCC(C)CC3)c3ccccc3c2=O)cc(OC)c1OC | -12 | 10µM* | 0% | -26%[46.1 µM] | -9% | -20%
CCn1c(=S)[nH]c2scc(-c3cccs3)c2c1=O | -63* | -1%[46.1 µM] | 14% | -25%[46.1 µM] | -18% | -4%
CCCNC(=O)C1(C)CCN(CCS(=O)(=O)c2ccc(C)cc2)C1 (stereo not given) | -6 | / | -10% | / | ? | ?
COCC(=O)OC1CCn2c1nc1c2C(=O)C(C)=C(NC(C)=O)C1=O (stereo not given) | -79* | ? | 10µM* | 3.2µM* | ? | ?
Cc1ccc(S(=O)(=O)N2CCOCC2)cc1C(=O)OCC(=O)Nc1ccc2c(c1)OCO2 | 19 | -2% | -10% | 11% | -5% | -7%
CC(C)(C)N(Cc1ccc2c(c1)OCO2)C(=O)/C=C\S(=O)c1ccccc1 (stereo not given) | -29 | ? | -22% | ? | 14µM* | 8.9µM*
COC(=O)[C@@H](NC(=O)C1CCCN(c2nc(C)c3ccc(C)cc3n2)C1)C(C)C (stereo not given in full) | / | / | -12% | / | -4% | -12%
Cc1cnc2c(C)ccc(C)c2c1/C=C/c1ccc(N(C)C)cc1 | / | / | / | / | 7% | 14%

Source: PubChem (National Center for Advancing Translational Sciences (NCATS))
